Experimental data: PubChem BioAssay (NCI)
The panel holds about 79,000 compounds, 15% with a hit somewhere; the sample as a whole holds those more often. Active and inactive are the calls of the source. Rule as the data show it: active = growth inhibition above about 70%; inactive = the rest.

Experiments:
[1] = NCI Yeast Anticancer Drug Screen. Data for the rad50 strain (AID 155);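 also: 0% = growth of vehicle-only cultures of the same strain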; conditions: S. cerevisiae rad50 strain growth inhibition, hits give high values
In short: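 Relative growth inhibition (compound vs vehicle) was measured in yeast with a defined repair-gene alteration.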

[2] = NCI Yeast Anticancer Drug Screen. Data for the mec2-1 strain (AID 157); conditions: S. cerevisiae mec2-1 strain, hits give high values
In short: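 Readout is yeast growth inhibition, normalised to vehicle-treated controls, in the mec2-1 strain exposed to compound.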

[3] = NCI Yeast Anticancer Drug Screen. Data for the sgs1 mgt1 strain (AID 161);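 also: 0% = growth of cultures given vehicle only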; conditions: S. cerevisiae sgs1 mgt1 strain, hits give high values
In short: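 Compounds are added to genetically altered yeast, and growth is compared with cultures given vehicle alone to give percent inhibition.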

[4] = NCI Yeast Anticancer Drug Screen. Data for the cln2 rad14 strain (AID 165);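 also: 0% = growth equal to vehicle treated cultures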; conditions: S. cerevisiae cln2 rad14 strain, hits give high values
In short: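 Relative to vehicle controls, growth inhibition of compound-treated cln2 rad14 yeast was recorded.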

[5] = NCI Yeast Anticancer Drug Screen. Data for the bub3 strain (AID 167); conditions: S. cerevisiae bub3 mutant strain, hits give high values
In short: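 Screening used yeast with an engineered genetic alteration affecting cell cycle control. Compound-exposed cultures were compared with vehicle cultures, and reduced growth was taken as inhibition.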

[6] = NCI Yeast Anticancer Drug Screen. Data for the mlh1 rad18 strain (AID 175); conditions: S. cerevisiae mlh1 rad18 strain growth inhibition, hits give high values
In short: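 Test agents were incubated with a yeast strain of defined genotype (DNA damage repair defect). Inhibition of growth was derived by comparison with vehicle-exposed cultures.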

[7] = at 5.0 µM (retest, dose inferred, filed as 0.5)
[8] = at 50.0 µM (retest, dose inferred, filed as 5.0)

Measured: growth inhibition

CC(/C=C/c1ccco1)=N\NC(=S)NCC(C)C
inactive: [1]; [7] 13% | [1]; at 50.0 µM 63.5% | [2]; [7] -20% | [2]; [8] 53% | [2]; at 50.0 µM 61.9% | [3]; [7] 38% | [4]; [7] 16% | [4]; [8] 61% | [4]; at 50.0 µM 64.4% | [5]; [7] 30% | [6]; [7] 25%
active: [1]; [8] 80% | [3]; [8] 86% | [3]; at 50.0 µM 81.2% | [5]; [8] 87% | [5]; at 50.0 µM 83.5% | [6]; [8] 88% | [6]; at 50.0 µM 75.5%

Cc1ccc(O)c(C(C)c2ccccc2)c1 (stereo not given)
active: [1]; [8] 97% | [1]; at 50.0 µM 99.2% | [2]; [8] 99% | [2]; at 50.0 µM 99.6% | [3]; [8] 97% | [3]; at 50.0 µM 98.8% | [4]; [8] 96% | [4]; at 50.0 µM 98.8% | [5]; [8] 98% | [5]; at 50.0 µM 98.8% | [6]; [8] 98% | [6]; at 50.0 µM 99.1%
inactive: [1]; [7] 6% | [2]; [7] -20% | [3]; [7] -3% | [4]; [7] -8% | [5]; [7] 21% | [6]; [7] 2%

CC(C)/C(Cl)=N/OC(NC(=O)Nc1ccc(Cl)c(Cl)c1)(C(F)(F)F)C(F)(F)F
active: [1]; [8] 99% | [1]; at 50.0 µM 99.2% | [2]; [8] 100% | [2]; at 50.0 µM 99.6% | [3]; [8] 100% | [3]; at 50.0 µM 99.5% | [4]; [8] 99% | [4]; at 50.0 µM 99.2% | [5]; [8] 100% | [5]; at 50.0 µM 99.5% | [6]; [8] 99% | [6]; at 50.0 µM 99.5%
inactive: [1]; [7] 7% | [2]; [7] 9% | [3]; [7] 5% | [4]; [7] 26% | [5]; [7] 40% | [6]; [7] 23%

COc1ccc2c(c1)Cc1cc(NC(=O)N(CCCl)N=O)ccc1-2
inactive: [1]; [7] -2% | [2]; [7] 2% | [2]; at 50.0 µM 55.9% | [3]; [7] 3% | [4]; [7] -5% | [4]; [8] 49% | [4]; at 50.0 µM -0.85% | [5]; [7] -11% | [5]; [8] 41% | [5]; at 50.0 µM 22.9% | [6]; [7] 28%
active: [1]; [8] 85% | [1]; at 50.0 µM 90.2% | [2]; [8] 88% | [3]; [8] 77% | [3]; at 50.0 µM 89.2% | [6]; [8] 94% | [6]; at 50.0 µM 95.6%

CCCCOS(=O)(=O)c1ccc(C)cc1
inactive: [1]; [7] -7% | [1]; [8] 15% | [1]; at 50.0 µM 9.1% | [2]; [7] -4% | [2]; [8] -22% | [2]; at 50.0 µM -82.3% | [3]; [7] -8% | [3]; [8] 7% | [3]; at 50.0 µM -9.45% | [4]; [7] 1% | [4]; [8] -15% | [4]; at 50.0 µM 25.1% | [5]; [7] -16% | [5]; [8] -39% | [5]; at 50.0 µM -23.5% | [6]; [7] -6% | [6]; [8] -4% | [6]; at 50.0 µM -3.55%

Oc1c(Cl)c(Cl)c(O)c2c1CCCC2
inactive: [1]; [7] 46% | [2]; [7] 67% | [3]; [7] 69% | [4]; [7] 14% | [5]; [7] 65%
active: [1]; [8] 98% | [1]; at 50.0 µM 99.3% | [2]; [8] 99% | [2]; at 50.0 µM 99.5% | [3]; [8] 99% | [3]; at 50.0 µM 99.2% | [4]; [8] 99% | [4]; at 50.0 µM 98.9% | [5]; [8] 98% | [5]; at 50.0 µM 99.5% | [6]; [7] 78% | [6]; [8] 99% | [6]; at 50.0 µM 99.4%

CCOC(=O)C1c2[nH]c3ccccc3c2CCN1C(=O)c1ccc(OC)o1 (stereo not given)
active: [1]; [8] 71% | [1]; at 50.0 µM 83.5% | [2]; at 50.0 µM 79.8% | [3]; [8] 80% | [3]; at 50.0 µM 82% | [4]; [8] 81% | [5]; [8] 76% | [5]; at 50.0 µM 84.3% | [6]; [8] 73% | [6]; at 50.0 µM 83.2%
inactive: [1]; [7] 0% | [2]; [7] -36% | [2]; [8] 60% | [3]; [7] 13% | [4]; [7] 7% | [4]; at 50.0 µM 67.7% | [5]; [7] -17% | [6]; [7] -12%

COc1cc(/C=C2/C(=O)N(C(=O)c3ccccc3O)N=C2C)cc(OC)c1OC
active: [5]; [8] 80% | [5]; at 50.0 µM 77.1%
inactive: [1]; [7] -14% | [1]; [8] 23% | [1]; at 50.0 µM 64% | [2]; [7] 9% | [2]; [8] 35% | [2]; at 50.0 µM 16.6% | [3]; [7] -8% | [3]; [8] 28% | [3]; at 50.0 µM 36.5% | [4]; [7] -4% | [4]; [8] 26% | [4]; at 50.0 µM 26.4% | [5]; [7] 12% | [6]; [7] 20% | [6]; [8] 61% | [6]; at 50.0 µM 39.2%

CCOC(=O)c1ccc(NC(=O)O/N=C(/Cl)CCl)cc1
inactive: [1]; [7] -14% | [1]; at 50.0 µM 41.2% | [2]; [7] -5% | [3]; [7] -22% | [3]; [8] 50% | [3]; at 50.0 µM 55.3% | [4]; [7] -10% | [4]; at 50.0 µM 57.2% | [5]; [7] -16% | [5]; [8] 43% | [6]; [7] -5% | [6]; at 50.0 µM 69%
active: [1]; [8] 99% | [2]; [8] 95% | [2]; at 50.0 µM 83.8% | [4]; [8] 78% | [5]; at 50.0 µM 73.5% | [6]; [8] 79%

COc1cc(/C=C2\Sc3scc(-c4cccc([N+](=O)[O-])c4)[n+]3C2=O)cc(OC)c1OC
inactive: [1]; [7] 1% | [2]; [7] -1% | [3]; [7] 13% | [3]; [8] 40% | [4]; [7] -26% | [5]; [7] -10% | [6]; [7] 5%
active: [1]; [8] 94% | [1]; at 50.0 µM 99% | [2]; [8] 82% | [2]; at 50.0 µM 99% | [3]; at 50.0 µM 86.2% | [4]; [8] 91% | [4]; at 50.0 µM 98.4% | [5]; [8] 95% | [5]; at 50.0 µM 99.1% | [6]; [8] 73% | [6]; at 50.0 µM 99%
